SW480 rerep: A quantitative high throughput screen for small molecules that induce DNA re-replication in SW480 colon adenocarcinoma cells; SW480 DNA re-replication, Hoechst DNA content imaging, 48 h; Potency, µM (titrated, usually from 46.1 µM), without a hit: at the highest dose re-replication activation, actives largely listed as activators; 340,000 tested, 1.8% active; AID 624297, 2012; also: % of control where 0% means no effect; nearly all actives have a fitted effect of over 55% in size
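DNA re-replication was detected as more nuclei of elevated Hoechst intensity after 48 hr exposure to compound (23 nL pinned per well of 250 cells).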
KB-3-1 tox: qHTS assay for MDR1-selective chemotherapeutics: Primary screen using the parental adenocarcinoma cell KB-3-1; 400,000 tested, 1.4% active; Potency, µM (doses to about 46.1 µM), usual class: cytotoxic; KB-3-1 viability, CellTiter-Glo ATP luminescence, 72 h; also: % is scaled to controls: 0 for no effect and ±100 for the full control effect; nearly all actives have a fitted effect of over 60% in size
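Screening of KB-3-1 cells (DMEM, 10% FBS, phenol-red free) ran from lowest to highest compound concentration; after 72 h at 37 °C viability was read luminescently and curves fitted.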
Gal4-VP16 FLuc: VP16 counterscreen qHTS for inhibitors of ROR gamma transcriptional activity; Drosophila S2 Gal4-VP16 UAS-luciferase, luminescence, 20 h; 310,000 tested, 3.5% active; Potency, µM (series often up to 53.6 µM), for inactives: top-dose activity, negative = inhibition, usual class: inhibitors;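 also: Gal4-VP16 expression switched on by copper sulfate through the metallothionein promoter; % is scaled to controls: 0 for no effect and ±100 for the full control effect; nearly all actives have a fitted effect of over 50% in size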
RORg inh: qHTS for inhibitors of ROR gamma transcriptional activity; Nuclear receptor ROR-gamma (Mus musculus), P51450; Drosophila S2 Gal4-RORgamma UAS-luciferase reporter, 20 h; Potency, µM (top dose mostly 53.6 µM), inactives show at the top dose activity change, negative = inhibition, actives largely listed as inhibitors; 310,000 tested, 5.4% active; AID 2551, 2010; also: % is scaled to controls: 0 for no effect and ±100 for the full control effect; nearly all actives have a fitted effect of over 60% in size
Target sequence (P51450 whole entry, looked up, the tested form may be a part): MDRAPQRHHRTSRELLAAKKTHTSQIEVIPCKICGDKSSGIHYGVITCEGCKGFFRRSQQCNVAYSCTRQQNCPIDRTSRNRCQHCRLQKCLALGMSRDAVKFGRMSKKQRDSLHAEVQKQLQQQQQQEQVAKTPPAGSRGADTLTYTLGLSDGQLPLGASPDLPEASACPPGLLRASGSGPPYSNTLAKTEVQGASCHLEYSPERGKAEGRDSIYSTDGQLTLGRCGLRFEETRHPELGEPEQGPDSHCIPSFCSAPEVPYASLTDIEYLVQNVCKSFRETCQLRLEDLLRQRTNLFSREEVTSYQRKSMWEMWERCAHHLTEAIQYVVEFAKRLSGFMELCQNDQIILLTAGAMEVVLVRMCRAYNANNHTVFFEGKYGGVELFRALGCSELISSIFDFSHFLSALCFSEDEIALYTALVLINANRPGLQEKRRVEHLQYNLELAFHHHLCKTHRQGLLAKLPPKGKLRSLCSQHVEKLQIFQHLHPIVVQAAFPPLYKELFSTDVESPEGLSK
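A Gal4/UAS one-hybrid system in insect cells: metallothionein-promoter Gal4–ROR gamma fusion plus Photinus luciferase reporter. Copper sulfate 700 uM final, 20 hr ambient incubation, luminescent detection after 10 min with reagent.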
KB-V1 cytotox: qHTS assay for MDR1-selective chemotherapeutics: Primary screen using the drug-selected MDR subline cells KB-V1; Potency, µM (highest dose often 46.1 µM), most hits filed as cytotoxic; 400,000 tested, 3.4% active; KB-V1 MDR cells viability, CellTiter-Glo, 72 h; also: % is scaled to controls: 0 for no effect and ±100 for the full control effect; nearly all actives have a fitted effect of over 60% in size
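Compound-treated KB-V1 multidrug-resistant cells, 72 h, 37 degrees C; viability by CellTiter-Glo. Fitted qHTS curves give the values.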
MCF10A rerep: A quantitative high throughput screen for small molecules that induce DNA re-replication in MCF 10a normal breast cells | Potency, µM (series often up to 46.1 µM), inactives show at the top dose activity, positive = re-replication, actives largely listed as activators | AID 624296, 2012 | MCF 10A DNA re-replication, Hoechst nuclear intensity, 48 h | 350,000 tested, 2.9% active; also: % of control where 0% means no effect; nearly all actives have a fitted effect of over 50% in size
Active calls of the source: *; i = inactive; ? = inconclusive; · = not tested or not shown; ! = a repeat was not active; [ ] = another dose, or the depositor's remark. Most compounds without a hit are left out; they make up all but 10% or so of the library. Calls follow the shape of the dose curve; as a rule, active = well fitted curve in the direction sought with a large enough effect; inconclusive = small, poorly fitted or top-dose-only effect, or another doubt; inactive = no such curve, though single readings can be large; an effect the other way counts as inactive or inconclusive. Potency is read from the fitted curve at half-maximal effect.

SMILES	SW480 rerep	KB-3-1 tox	Gal4-VP16 FLuc	RORg inh	KB-V1 cytotox	MCF10A rerep
Cc1cc(C(=O)Nc2cccc(C(=O)O)c2)c(C)o1	-2%	i	14%	?	i	-1%
CC(=O)OC(=C(OC(C)=O)c1ccccc1)c1ccccc1	-1%	i	·	·	i	-1%
CC(C)C[C@H](NC(=O)[C@@H](Cc1c[nH]c2ccccc12)NC(=O)[C@H](Cc1ccc(O)cc1)NC(=O)[C@H](CO)NC(=O)[C@H](Cc1c[nH]c2ccccc12)NC(=O)[C@H](Cc1cnc[nH]1)NC(=O)[C@@H]1CCC(=O)N1)C(=O)N[C@@H](CCCN=C(N)N)C(=O)N1CCC[C@H]1C(=O)NCC(N)=O	·	·	-9%	21%	·	·
FC(F)(F)c1ccc(NC(=S)NCc2ccccc2)cc1	9%	i	?	4.5µM*	?	?
O=C(NCc1cccnc1)NC1(C(F)(F)F)Oc2ccc(Cl)cc2O1 (centres undefined)	13%	?	?	11µM*	3.3µM*	11%
COc1ccc(C(=O)C[n+]2cc(Br)cc(Br)c2)cc1	·	i	·	·	i	·
Cc1nc(-c2ccc(S(=O)(=O)Nc3cc(Cl)ccc3C)cc2)co1	·	i	·	·	?	·
Nc1nonc1-n1nnc(C(=O)N/N=C/c2c(Cl)cccc2Cl)c1CSC1=NCCS1	24%	?	9%	1%	i	10%
Cn1nc(C2CC2)cc1NC(=O)C1(C)CCN1C(=O)Cc1ccc(-c2ccccc2)cc1 (centres undefined)	·	?	·	·	i	·
CCc1ccc(NC(=S)N(CCN2CCOCC2)Cc2ccccc2F)cc1	1%	i	?	14µM*	?	2%
CC(=O)N=c1c(C#N)cc2c(=O)n3ccccc3nc2n1Cc1ccccc1	5.8µM*	i	5%	-10%	i	8.2µM*
COc1cccc(NC(=O)CN(C)C(=O)c2cc(-c3cccc(Br)c3)nc3ccccc23)c1	?	?	·	·	?	13µM*
COc1ccc(NC(=O)Cn2nnc(-c3ccc(CN4CCOCC4)cc3)n2)c(OC)c1	-2%	i	-8%	33%	21µM*	9%
Nc1ccc(N2CCN(c3cccc(Cl)c3)CC2)cc1	17%	?	3%	-19%	21µM*	15%
Cc1ccc(S(=O)(=O)N(C)C)cc1NC(=S)NC12CC3CC(CC(C3)C1)C2	4%	i	5.6µM*	5µM*	i	?
CC(C)(C)OC(=O)NCCc1nnc(SCc2ccccc2Cl)o1	1%	i	26%	43%	i	12%
CSc1cc(-c2ccccc2)n(Cc2ccccc2Cl)c(=O)c1C#N	6.5µM*	4.6µM*	0%	-17%	?	3.7µM*
COc1ccccc1CNc1ncnc2onc(-c3ccc(Cl)cc3)c12	·	i	·	·	i	·
CC(=O)Nc1cccc(NC(=O)Cc2csc(COc3cccc(C)c3)n2)c1	·	i	·	·	?	·
Cc1noc(C)c1-c1cncnc1N1CCN(C)CC1	·	·	-6%	9%	·	·
CCOC(=O)CNc1oc(-c2ccccc2)nc1-c1ccccc1	·	·	-14%	6%	·	·
CCc1nnc(NC(=O)c2ccc(S(=O)(=O)N(CC)Cc3ccccc3)cc2)o1	23%	?	0.11µM*	0.1µM*	?	?
Cc1ccc(C(=O)N/N=C\c2ccccc2[N+](=O)[O-])cn1	0%	i	?	10µM*	i	-3%
COc1ccc(C(=O)c2ccc(N(C)C)cc2)c2ccccc12	-3%	5.2µM*	3%	?	2.1µM*	-3%
CCOc1ccc(C(=O)NC(=S)Nc2ccc(N3CCC(C)CC3)cc2)cc1[N+](=O)[O-]	9%	i	?	0.4µM*	i	?
SMILES	SW480 rerep	KB-3-1 tox	Gal4-VP16 FLuc	RORg inh	KB-V1 cytotox	MCF10A rerep
Cc1cc(C)n(Cc2n[nH]c(=S)n2Cc2ccccc2)n1	-1%	i	?	11µM*	i	-3%
O=C(NCc1ccc(F)cc1)c1ccc2c(c1)nc1n2CCCCC1	·	i	·	·	i	·
Cc1ccn2cc(-c3cnoc3C)nc2c1	-5%[9.22 µM]	i	2%	1%	i	0%
COc1ccc(-c2ccc(=O)n(Cc3ccccc3)n2)cc1	-1%	i	1%	8%	i	0%
O=C(NCC1COc2ccccc2O1)c1ccc(NC(=O)C(c2ccccc2)c2ccccc2)cc1 (centres undefined)	23µM*	i	-1%	?	i	?
Cc1ccccc1C(=O)NC(=S)Nc1ccc(N2CCOCC2)cc1	-5%	i	?	20µM*	i	1%
Clc1ccc2nc(-c3ccc4c(c3)OCO4)cn2c1	23µM*	?	8.9µM*	5µM*	?	?
Cc1cccc(C(=O)NC(=S)Nc2ccccc2C(=O)O)c1	-6%	i	-10%	1%	i	13%
CCOc1ccc(-c2nnc(-c3ccc(OC)cc3)o2)cc1	-5%	i	?	-14%	i	14%
O=C(Nc1nc(-c2cccs2)c(-c2ccccc2)s1)c1ccco1	1%	i	7.9µM*	?	i	?
O=C(Nc1cc(S(=O)(=O)Nc2ccccc2F)ccc1Cl)c1ccc(F)cc1F	0%	i	·	·	i	5%
COc1ccc(C[C@H]2CN3C(=NC[C@@H]3Cc3ccc(O)cc3)N2CCNC(=O)c2ccc(C)c(Br)c2)cc1	-19%	16µM*	-5%	-1%	i	5%
CNS(=O)(=O)c1cn(CC(=O)N2CCN(c3ccccc3F)CC2)cc1S(=O)(=O)NC	·	i	·	·	i	·
COC(=O)NC(/C(C(=O)OC)=C(\C)NCc1ccccc1)c1ccc(F)cc1 (centres undefined)	·	·	-10%[10 µM]	27%[10 µM]	·	·
c1ccc(CN(CC2=NCCN2)c2ccccc2)cc1	0.23µM*!	i	-8%	-7%	i	9%
Cc1ccc(-c2nnc(Nc3ccc(O)cc3)c3ccccc23)cc1S(=O)(=O)NCC1CCCO1 (centres undefined)	·	?	·	·	i	·
Cc1cccc(NC(=O)c2ccc(S(=O)(=O)N3CCCCC3C)cc2)n1 (centres undefined)	-1%	?	·	·	?	19%
COc1ccc(N2CCN(C(=O)CN=C3NS(=O)(=O)C(c4ccc(C)cc4)=C3C)CC2)cc1	-5%	i	5%	61%	3.7µM*	-2%
N#CCCN(C(=O)Nc1ccccc1)c1ccccc1	-5%	i	-2%	-1%	i	0%
Nc1ncnc2c1nc(Br)n2[C@@H]1O[C@H]2COP(=O)(O)O[C@@H]2[C@@H]1O	·	·	3%	5%	·	·
Cn1cc(CC(=O)NCCN2CCOCC2)c2ccccc21	23µM*	i	-5%[10 µM]	1%	i	15%
COc1cc(/C=C(\C#N)c2nc(-c3cc4ccccc4oc3=O)cs2)ccc1O	-4%	i	-12%	17%	i	0.92µM*
